Shown are actives, neighbours in structure and some others; about 3.9% of the full set was active somewhere.
HT1080 IDH1KD tx: kills HT-1080 cells with IDH1 knockdown. AID 686971. actives 2% (n = 360,000). Potency, µM (top dose mostly 46.1 µM), without a hit: at the top dose activity, negative = toxicity, hits mostly cytotoxic. HT-1080 IDH1 knockdown viability, ATP luminescence, 48 h;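 also: 0% = DMSO wells and -100% = cell-free medium wells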
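HT-1080-IDH1KD cells (IDH1 knocked down), 750/well in RPMI with 5% FBS, treated with compound 48 h at 37 degrees C. Viability by CellTiter-Glo luminescence, normalised to DMSO and no-cell wells; concentration-response curves classed.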
HepG2 tox: kills HepG2 cells in TGF-b inhibitor counter-screen. actives 0.76% (n = 410,000). HepG2 CAGA-GFP viability, ATP luminescence, 18 h. AID 588856. Potency, µM (titrated, usually from 46.1 µM), inactives show top-dose activity change, negative = cytotoxicity, usual class: cytotoxic
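HepG2 CAGA-GFP cells (1000/well, DMEM with 1% FBS) received compound, then TGF-beta at 500 pg/mL final, and were incubated 18 hours at 37 degrees C. Viability was read by CellTiter-Glo luminescence. Media-only wells were set as complete cell-killing and DMSO as no toxicity.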
HT1080-NT tox: kills 2HG-producing HT-1080-NT fibrosarcoma cells; HT-1080-NT fibrosarcoma viability, CellTiter-Glo ATP luminescence, 48 h; Potency, µM (highest dose often 46.1 µM), without a hit: at the top dose activity, negative = less viability, hits mostly cytotoxic; actives 1.6% (n = 360,000); AID 686970;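 also: NT is the 2HG producing partner of a matched IDH1 knockdown line; 0% = DMSO-treated cells and -100% = media-only wells without cells; nearly all actives have a fitted effect of over 55% in size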
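Fibrosarcoma NT cells, 750 per well in 5% FBS RPMI, were exposed to compound for 48 hours. Viability: CellTiter-Glo luminescence.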
TGFb inhibitor: TGF-b pathway inhibition; Potency, µM (titrated, usually from 46.1 µM), inactives show at the highest dose activity, negative = inhibition, most hits filed as inhibitors; actives 1.2% (n = 410,000); HepG2 CAGA-GFP TGF-b/SMAD3 reporter, GFP fluorescence, 18 h; TGF-beta stimulated, 500 pg/mL final; also: % is scaled to controls: 0 for no effect and ±100 for the full control effect; nearly all actives have a fitted effect of over 65% in size
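GFP signal (ex488/em500-530) from TGF-beta-stimulated HEPG2 CAGA-GFP cells, 500 pg/mL final, 18 h at 37 degrees C in DMEM plus 1% FBS, normalized to unstimulated and DMSO-stimulated controls.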
ATXN viability: reduces viability in counter-screen for ATXN expression inhibitors | S2 cells (HEK-293 line with an ATXN2-luciferase reporter) viability, CellTiter-Fluor protease fluorescence, 24 h | Potency, µM (highest dose often 56.7 µM), actives largely listed as cytotoxic | actives 0.49% (n = 400,000) | AID 651635; also: nearly all actives have a fitted effect of over 40% in size
ATXN2 expr inh: inhibitors of ATXN2 expression; HEK-293 ATXN2-luciferase reporter, luminescence, 24 h; Potency, µM (doses to about 57 µM), inactives show at the top dose activity change, negative = inhibition, usual class: inhibitors; actives 0.72% (n = 360,000); also: % is scaled to controls: 0 for no effect and ±100 for the full control effect; nearly all actives have a fitted effect of over 55% in size
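qHTS (up to 57 uM final) was run with 24 h compound exposure of reporter cells at 37 °C. Each well was multiplexed: SteadyGlo luminescence measured ATXN2-luciferase expression after a fluorogenic Gly-Phe-AFC viability readout (25 uM final).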
* = called active by the depositor; i = inactive; u = inconclusive; x = not tested or not shown; ! = not active in a repeat. Calls follow the shape of the dose curve; as a rule, active = well fitted curve in the direction sought with a large enough effect; inconclusive = small, poorly fitted or top-dose-only effect, or another doubt; inactive = no such curve, though single readings can be large; an effect the other way counts as inactive or inconclusive. Potency is read from the fitted curve at half-maximal effect.

SMILES | HT1080 IDH1KD tx | HepG2 tox | HT1080-NT tox | TGFb inhibitor | ATXN viability | ATXN2 expr inh
O=C(CCCn1cnc([N+](=O)[O-])n1)Nc1ccc(Cl)cc1Cl | -1% | -6% | -6% | -21% | i | -3%
CC(C)c1ccc2[nH]c3c(c2c1)CCCC3=O | u | -7% | 21µM* | -4% | i | -12%
CCN(CC)c1ccc(C(=C2C=CC(=[N+](CC)CC)C=C2)c2ccc(N(CC)CC)cc2)cc1 | 5.2µM* | 11µM* | 7.3µM* | 2.2µM* | x | u
O=C(/C=C/c1ccccc1)Nc1ccc(Br)cn1 | 5.2µM* | 0% | 6.5µM* | 5% | u | -16%
Cc1ccc(N)cc1O | -28% | -38% | 3% | u | u | u
C[C@@H](C(=O)Nc1ccc2ccccc2c1)[C@H]1C[C@]1(C)[C@H](N)c1ccccc1 | x | -7% | x | -20% | x | x
NNC(=O)C(=O)Nc1ccc(O)cc1 | u | -1% | 7.3µM* | -16% | i | x
CCOC(=O)c1scc(-c2ccc(C)cc2)c1S(=O)(=O)Nc1cc(Cl)ccc1OC | x | 5% | x | -16% | i | -15%
CN1CCCC(n2nc(Cc3ccc(Cl)cc3)c3ccccc3c2=O)CC1 (stereo unspecified) | 4.1µM* | -41% | 5.2µM* | -1% | 32µM*! | 35µM*!
COc1ccc(CNCCC(c2ccc(F)cc2)c2ccc(OC(C)C)cc2)cc1OC (stereo unspecified) | u | -105% | 23µM* | u | u | u
O=C(NC(=S)Nc1ccc(N2CCCCC2)c(Cl)c1)c1ccc2c(c1)OCCO2 | 18µM* | -26% | 12µM* | -15% | u | u
CC(=O)c1ccc(OC2(C)CCN(Cc3cccn3-c3nccs3)C2)cc1 (stereo unspecified) | -6% | -28% | 0% | u | i | -1%
COc1cc(OC)cc(-c2ccc3ncc4ccc(=O)n(-c5ccc(N6CCNCC6)c(C(F)(F)F)c5)c4c3c2)c1 | x | x | x | x | x | 19µM*
CCN(CC)CCCNC(=O)c1nn(-c2ccc(OC)cc2)c(=O)c2c1c1ccccc1n2C | x | -13% | x | 2% | i | 4%
O=C1CN(S(=O)(=O)c2cc(Br)ccc2Br)CCN1 | -1% | -6% | 1% | -7% | i | -1%
O=C(CCOCCOCCOCCOCCC(=O)Nc1c(I)cc(I)c(C(=O)O)c1I)Nc1c(I)cc(I)c(C(=O)O)c1I | x | x | x | x | i | 6%
COc1ccccc1Cn1c(C2CC(=O)N(c3ccccc3OC)C2)nc2ccccc21 (stereo unspecified) | x | -23% | x | 13µM* | u | -29%
COCCNC(=O)c1c(NC(=O)Cc2coc3cc(C)ccc23)sc2c1CCCC2 | x | -1% | x | -2% | i | -9%
CC(=O)Nc1cc(C(=O)Nc2ccc3c(c2)N(C)C(=O)c2ccccc2S3)ccc1C | x | -2% | x | u | u | 3%
Cc1cc(Cl)ccc1-c1cc2nc(NCCCN(C)C)n(C)c(=O)c2s1 | 18µM* | 14µM* | 18µM* | u | u | 32µM*
CCc1nc2cc(C(=O)N3CCC[C@H]3CO)cc(NC(=O)c3ccccc3OC)c2n1C | x | x | x | x | i | x
CN(CC(=O)Nc1cccc(F)c1)S(=O)(=O)c1ccc2c(c1)n(C)c(=O)c(=O)n2C | x | -3% | x | 9% | i | 7%
CCOC(=O)CNS(=O)(=O)c1cc(-c2nnc(Nc3cccc(O)c3)c3ccccc23)ccc1C | x | 11µM* | x | 0% | x | x
N#CN=c1snc(-c2ccccc2Cl)n1-c1ccc(F)cc1 | x | -1% | x | 5% | x | x
COc1ccc(NC(=O)c2c(Cl)n(C)c3ccccc23)cc1 | u | -14% | 18µM* | 10% | u | 23%
SMILES | HT1080 IDH1KD tx | HepG2 tox | HT1080-NT tox | TGFb inhibitor | ATXN viability | ATXN2 expr inh
CCN(CC)C(=S)SCC(=O)c1ccccc1 | -13% | -49% | 1% | 6% | i | 66%
COc1ccc(-c2nc3ccccc3n2Cc2ccc(Cl)cc2)cc1 | x | -117% | x | 16µM* | u | -37%
C=C(Br)COC(c1ccco1)[C@H](Cc1ccccc1)NC(=O)OC(C)(C)C (stereo partly specified) | x | -28% | x | u | x | x
O=C(C1CCCCC1)N1CCN(c2ccnc3cc(Cl)ccc23)CC1 | u | -160% | -9% | -24% | u | 18µM*
COCCNc1nc(-c2ccccc2CO)c2sc(-c3ccccc3)cc2n1 | 0.92µM* | -27% | u | 1% | u | -18%
O=C(Nc1ccc(F)c(Cl)c1)C1CCCC1 | -1% | 10µM* | 2% | 0% | i | -27%
Oc1ccc(Br)cc1-c1nc2cnccn2c1NC1CCCCC1 | -18% | -26% | u | u | i | -26%
Cc1ccc(-c2nc(CS(=O)CC(=O)NCCN3CCCCCC3)c(C)o2)cc1 (stereo unspecified) | 2% | -65% | -2% | 13µM* | x | x
COc1ccc(NC(C)=O)c(C)c1 | -1% | 52% | 0% | 7% | i | -7%
CC1=C(C(=O)OCc2ccccc2)C(/C=C/c2ccccc2)NC(=S)N1 (stereo unspecified) | u | 21% | -24% | u | i | u
CCc1ccc(/C=C2/SC(=S)N(CCC(=O)NCCCN3CCOCC3)C2=O)cc1 | -24% | -31% | -25% | -22% | u | 73%
N#C/C(=C\c1c(Cl)cccc1Cl)c1nc2ccccc2[nH]1 | u | -14% | -19% | 0% | i | 1%
C=CCn1c(=S)[nH]c2sc3c(c2c1=O)CCC3 | u | -40% | 7.1µM* | -2% | i | -9%
COc1cccc(NC(=O)c2ccc(NCCCN3CC(C)CC(C)C3)c([N+](=O)[O-])c2)c1 (stereo unspecified) | u | -12% | u | -19% | i | -38%
CN(C)c1ccc(/C=C/c2cc(/C=C/c3ccc(N(C)C)cc3)c3ccccc3n2)cc1 | x | -6% | x | 27% | x | x
CCc1nc2ccc(C(=O)NC3CCN(C)CC3)cn2c1N(C)CCC(C)C | u | -39% | 16µM* | u | i | 0%
CCN(CCCNC(=O)c1cc2cc3ccc(OC)cc3nc2s1)c1ccccc1 | x | -20% | x | 0% | x | x
O=C(NC1CCCC1)c1cn(C2CCCN(Cc3ccc4c(c3)OCCO4)C2)nn1 (stereo unspecified) | x | x | x | x | i | x

Compound activity (PubChem BioAssay)
